Screens: PubChem BioAssay, National Center for Advancing Translational Sciences (NCATS)
In the library only some 2.9% were active in any assay of this set; here they are far more common.
Nrf2 block: Nrf2 qHTS screen for inhibitors; A549 ARE-Fluc reporter, luciferase luminescence, 18-24 h; Potency, µM (series often up to 46 µM), for inactives: at the highest dose activity change, negative = inhibition, usual class: inhibitors; 2.1% of 360,000 active; AID 504444, 2011; also: % is scaled to controls: 0 for no effect and ±100 for the full control effect; nearly all actives have a fitted effect of over 60% in size
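Cells were seeded and rested 2 h, then exposed to compounds for 18-24 h. CellTiter-Fluor was read first as a viability measure. BugLite was added 15 min before the final luminescent read of ARE-luciferase activity in A549 cells.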
ATXN2 expr inh: Primary qHTS for Inhibitors of ATXN expression | Potency, µM (series often up to 57 µM), without a hit: at the highest dose activity change, negative = inhibition, most hits filed as inhibitors | 0.72% of 360,000 active | AID 1745845, 2022 | HEK-293 ATXN2-luciferase reporter, luminescence, 24 h; also: % is scaled to controls: 0 for no effect and ±100 for the full control effect; nearly all actives have a fitted effect of over 55% in size
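qHTS (up to 57 uM final) was run with 24 h compound exposure of reporter cells at 37 °C. Each well was multiplexed: SteadyGlo luminescence measured ATXN2-luciferase expression after a fluorogenic Gly-Phe-AFC viability readout (25 uM final).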
S2 tox: Viability Counterscreen for Primary qHTS for Inhibitors of ATXN expression; AID 651635, 2014; Potency, µM (series often up to 56.7 µM), actives largely listed as cytotoxic; 0.49% of 400,000 active; S2 cells (HEK-293 line with an ATXN2-luciferase reporter) viability, CellTiter-Fluor protease fluorescence, 24 h; also: nearly all actives have a fitted effect of over 40% in size
A549 viability: Nrf2 qHTS screen for inhibitors: counterscreen for cytotoxicity. 0.16% of 390,000 active. A549 ARE-Fluc cells, CellTiter-Fluor viability, 18-24 h. AID 504648, 2011. Potency, µM (highest dose often 46 µM), for the others: top-dose activity change, negative = cytotoxicity, most hits filed as inhibitors; also: % is scaled to controls: 0 for no effect and ±100 for the full control effect
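Cytotoxicity counterscreen: CellTiter-Fluor fluorescence was measured in A549 ARE_Fluc cells after 18-24 h of compound exposure in a concentration series. The subsequent BugLite luminescent read reports ARE-luciferase activity.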
Nrf2 ARE act: qHTS of Nrf2 Activators. AREc32 ARE-luciferase reporter (MCF7-derived line), luminescence, 24 h. AID 624171, 2012. Potency, µM (highest dose often 46.1 µM), for the others: at the top dose activation, actives largely listed as activators. 0.31% of 410,000 active; also: % of control where 0% means no effect; nearly all actives have a fitted effect of over 65% in size
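AREc32_Fluc, 1000 cells/well, OPTI-MEM + 5% FBS, o/n 37 deg C 5% CO2; 23 nL cpd by pin tool, 24 hr; Steady-Glo 30 min RT, luminescence.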
* = called active by the depositor; [ ] = dose if it differs, or a comment. Calls follow the shape of the dose curve; as a rule, active = well fitted curve in the direction sought with a large enough effect; inconclusive = small, poorly fitted or top-dose-only effect, or another doubt; inactive = no such curve, though single readings can be large; an effect the other way counts as inactive or inconclusive. Potency is read from the fitted curve at half-maximal effect.

Screening CC/C=C(\C(=O)N[C@@H]1C(=O)N2C(C(=O)OCOC(=O)C(C)(C)C)=C(COC(N)=O)CS[C@H]12)c1csc(N)n1 returned ATXN2 expr inh -1% and S2 tox inactive.
Screening O=C(N/N=C/c1cccn1-c1ccc([N+](=O)[O-])cc1)c1cccnc1 returned Nrf2 block 18µM*, ATXN2 expr inh -26%, S2 tox inactive, A549 viability inconclusive and Nrf2 ARE act -1%.
Screening Cc1noc(C)c1-c1ccc2ncnc(NCC3CCN(C)CC3)c2c1 returned Nrf2 block 16% and A549 viability 3%.
`O=C(N/N=C/c1cccc2cccnc12)c1ccccc1O` gave Nrf2 block 1%, S2 tox 3.5µM*, A549 viability 1% and Nrf2 ARE act 10%.
For CC(=O)N[C@@H](C)C(=O)NCC1Cc2cc(C)cc(-c3cnccn3)c2O1 (some centres not stated) the results were S2 tox inactive.
CSc1ncc(Cl)c(C(=O)Nc2cccnc2)n1 was read as Nrf2 block 2%, ATXN2 expr inh 4%, S2 tox inactive, A549 viability -6% and Nrf2 ARE act 11µM*.
`O=C(NCc1ccc(Cl)cc1)C1(c2cccs2)CCOCC1` gave ATXN2 expr inh 5%, S2 tox inactive, A549 viability 4% and Nrf2 ARE act -1%.
Screening Cc1nc2ccc(S(=O)(=O)c3ccc4nc(C)[nH]c4c3)cc2[nH]1 returned ATXN2 expr inh -2%, S2 tox inactive, A549 viability -4% and Nrf2 ARE act 0%.
`O=C1CN(C(=O)Cc2ccc(F)cc2)C(c2ccccc2)c2cc(Cl)ccc2N1` (configuration not stated) gave Nrf2 block 1%[9.27 µM], ATXN2 expr inh -34%, S2 tox inconclusive, A549 viability -1% and Nrf2 ARE act 2%.
For COc1ccc(/C=N/NC(=O)c2ccc(N(C)S(=O)(=O)c3ccccc3)cc2)cc1 the results were Nrf2 block 26µM*, S2 tox inconclusive, A549 viability -16% and Nrf2 ARE act 4%.
O=C(Cn1c(C(F)(F)F)nc2ccccc21)c1ccccc1 was read as Nrf2 block 21µM*, ATXN2 expr inh -2%, S2 tox inactive, A549 viability -7% and Nrf2 ARE act 0%.
For CN(C)CCNc1ncnc2c1sc1nc(-c3ccccc3)c3c(c12)CCCC3 the results were Nrf2 block -15%, ATXN2 expr inh 32µM*, A549 viability -1% and Nrf2 ARE act -3%.
Screening O=C(N/N=C/c1c(O)ccc2ccccc12)c1cccc(C(F)(F)F)c1 returned Nrf2 block inconclusive, ATXN2 expr inh 3µM*, A549 viability -5% and Nrf2 ARE act 3%.
Screening CCN1/C(=C\C(=S)Nc2ccccc2)Sc2ccccc21 returned Nrf2 block inconclusive, ATXN2 expr inh -31%, S2 tox inconclusive, A549 viability inconclusive and Nrf2 ARE act 2%.
Cc1ccnc(N2CCC(C(=O)Nc3ccc(Oc4ccccc4)cc3)CC2)n1 was read as Nrf2 block -11%, ATXN2 expr inh 5%, S2 tox inactive, A549 viability 0% and Nrf2 ARE act 0%.
Screening COc1cc(CN(C)CC2CCCN(CCc3ccccc3F)C2)cc(Cl)c1OC (configuration not stated) returned Nrf2 block -14%, ATXN2 expr inh inconclusive, S2 tox 18µM*, A549 viability inconclusive and Nrf2 ARE act 1%.
Screening Cc1cc(C)c(C)c(S(=O)(=O)NCc2ccncc2)c1C returned Nrf2 block 13µM*, ATXN2 expr inh inconclusive, S2 tox inactive, A549 viability -18% and Nrf2 ARE act 0%.
`O=C(N/N=C(\Cc1ncc[nH]1)c1ccccc1)c1ccncc1` gave Nrf2 block -15%, ATXN2 expr inh inconclusive, S2 tox inactive, A549 viability 1% and Nrf2 ARE act 2%.
Screening C#CCC(Cc1cnc2nc(N)nc(N)c2n1)c1ccc(C(=O)N[C@@H](CCC(=O)O)C(=O)O)cc1 (some centres not stated) returned ATXN2 expr inh 0.54µM* and S2 tox inconclusive.
`N#Cc1c(N)n(C2OC(CO)C(O)C2O)c2ncnc(N)c12` (configuration not stated) gave Nrf2 block inconclusive, ATXN2 expr inh 0.3µM*, S2 tox inconclusive, A549 viability inconclusive and Nrf2 ARE act -2%.
For CC(=O)N[C@H]1[C@@H]([C@H](O)[C@H](O)CO)OC(C(=O)O)=C[C@@H]1N=C(N)N the results were ATXN2 expr inh -2%.
Screening CCN(CC)CCN(C(=O)/C=C/c1cccs1)c1nc2ccc(OC)cc2s1 returned Nrf2 block inconclusive, S2 tox inactive, A549 viability -12% and Nrf2 ARE act 0%.
For CCN1CCN(CCNC(=O)c2ccc(/C=C3\Sc4ccccc4N(Cc4ccccc4F)C3=O)cc2)CC1 the results were Nrf2 block 3%, ATXN2 expr inh inconclusive, S2 tox inactive, A549 viability -11% and Nrf2 ARE act 7%.
For O=C(O)c1ccc(/C=C(\c2nc3ccccc3[nH]2)c2nc3ccccc3s2)cc1 the results were Nrf2 block -23%, ATXN2 expr inh -25%, S2 tox inactive, A549 viability -4% and Nrf2 ARE act inconclusive.
For Cc1c(/C=N/NC(=O)c2ccccc2O)c2ccccn2c1C(=O)c1ccc(F)cc1 the results were Nrf2 block 21µM*, ATXN2 expr inh inconclusive, S2 tox inactive, A549 viability 18µM* and Nrf2 ARE act 3%.
Screening Cc1cc(N=Nc2ccccc2C(=O)O)c(C)c(C)c1O returned Nrf2 block -2%, ATXN2 expr inh -4%, S2 tox 13µM*, A549 viability -7% and Nrf2 ARE act 2%.
For O=C(CCl)Nc1cccc(S(=O)(=O)N2CCCCCC2)c1 the results were Nrf2 block -18%, ATXN2 expr inh inconclusive, S2 tox 25µM*, A549 viability -17% and Nrf2 ARE act 22%.
`CCN(CC)CCNC(=O)c1sc2nc3n(c(=O)c2c1C)CCCCC3` gave Nrf2 block 14%, A549 viability 5% and Nrf2 ARE act 0%.
